# HCV inhibitor: qHTS Assay for Inhibitors of Hepatitis C Virus (HCV). Huh7.5.1 HCVcc-Cre infection, luciferase reporter, 44 h. Potency, µM (top dose mostly 41.8 µM), without a hit: at the top dose activity change, negative = inhibition, hits mostly inhibitors. 3.4% of 340,000 active. AID 651820, 2012; also: potency is read from the fitted curve at half-maximal effect
#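 Infectious HCVcc-Cre (~0.5 moi) was added to cells just after compound, with cells seeded 4 h earlier at 1,000 per well. Luciferase activity after 44 h culture reported infection; substrate was incubated 15 min at room temperature before reading.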
# MARV entry inh: qHTS for inhibitors of binding or entry into cells for Marburg Virus | Marburg virus pseudotyped entry inhibition, cell reporter | Potency, µM (titrated, usually from 37.8 µM), for the others: at the highest dose activity change, negative = inhibition, usual class: inhibitors | 1.8% of 300,000 active; calls by dose curve; tested in HEK293 cells; also: potency is read from the fitted curve at half-maximal effect
# Lassa entry inh: qHTS for Inhibitors of binding or entry into cells for Lassa Virus. 1.2% of 300,000 active. AID 540256, 2011. Lassa virus pseudotype entry inhibition, cell reporter. Potency, µM (highest dose often 37.9 µM), without a hit: top-dose activity change, negative = inhibition, most hits filed as inhibitors; calls by dose curve; tested in HEK293 cells; also: potency is read from the fitted curve at half-maximal effect; nearly all actives have a fitted effect of over 50% in size
# Pf growth 96h: Primary qHTS for delayed death inhibitors of the malarial parasite plastid, 96 hour incubation | Potency, µM (series often up to 28.7 µM), without a hit: at the highest dose activity change, negative = inhibition, actives largely listed as inhibitors | 6.9% of 320,000 active | P. falciparum luciferase reporter growth, 96 h; also: potency is read from the fitted curve at half-maximal effect
#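 P. falciparum expressing integrated firefly luciferase grown in erythrocytes (2% hematocrit, 0.05% parasitemia final) with compounds for 96 hours at 37 C, 5% CO2. Growth inhibition read as loss of luminescence after adding luciferase detection reagent.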
# HCMV antiviral: qHTS Assay for inhibitors of the human cytomegalovirus (HCMV); HFF cells, HCMV-luciferase reporter, 72 h; stronger effect = lower value; activity change, negative = inhibition, % at 57.5 µM; 4.5% of 410,000 active; in the data active = activity change below about -60%; inconclusive = no clear call, values can overlap the other calls; inactive = above about -39%
#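 Compounds were evaluated in HFFs infected with an HCMV luciferase reporter virus (MOI 1 PFU/cell). Luciferase in lysates collected 72 h post infection served as the replication measure.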
# Pf growth 48h: Primary qHTS for delayed death inhibitors of the malarial parasite plastid, 48 hour incubation. 5.9% of 310,000 active. P. falciparum luciferase growth in erythrocytes, 48 h. Potency, µM (titrated, usually from 28.7 µM), for the others: top-dose activity change, negative = inhibition, actives largely listed as inhibitors. AID 504832, 2011; also: potency is read from the fitted curve at half-maximal effect
#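 Read-out is firefly luciferase luminescence from an integrated reporter in P. falciparum, so falling signal marks reduced parasite growth. Infected erythrocytes were at 2% hematocrit and 0.1% parasitemia (final) in Albumax-supplemented RPMI 1640.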
# * hit, by the source's call; i = inactive; ? = inconclusive; . = no result shown; [ ] = dose if it differs, or a comment. Only some compounds are listed: those with a hit (about 14% of all), similar ones and a draw of the others. Unless noted, calls follow the shape of the dose curve; as a rule, active = well fitted inhibition curve with a large enough effect; inconclusive = small, poorly fitted or top-dose-only effect, or another doubt; inactive = no such curve, though single readings can be large or run the other way. % is scaled to controls: 0 for no effect and ±100 for the full control effect.
SMILES,HCV inhibitor,MARV entry inh,Lassa entry inh,Pf growth 96h,HCMV antiviral,Pf growth 48h
Cc1c(NC(=O)c2ccccc2)c(=O)n(-c2ccccc2)n1C,14.1%,1.6%,-6.8%,10.4µM*,-24.9,25.2%
O=C(Nc1ccc(OC(F)F)c(Cl)c1)Nc1ccc2c(c1)OCO2,17.8µM*,-3.5%,-25.0%,.,15.7,?
O=C(Nc1ccccc1Oc1ccccc1)[C@@H]1O[C@H](CO)[C@H](O)[C@H](O)[C@H]1O,.,.,.,.,-15.9,.
O=c1[nH]c(NNC(=S)NCc2ccccc2)nc2c1C1(CCCCC1)Cc1ccccc1-2,12.2%,.,.,?,-62.3*,-0.1%
Cc1nc2ccccc2n1CCOc1ccccc1,?,?,20.4%,-25.9%,?,0.0%
Cc1cc(C(=O)CN2C(=O)NC(c3ccccc3)(c3ccccc3)C2=O)c(C)n1Cc1ccco1,-7.4%,?,-1.3%,-22.0%,20.8,1.31µM*
CCOc1ccccc1NC(=O)c1ccc(OCC(=O)N2CCOCC2)c(OC)c1,10.2%,.,.,.,?,.
Cc1nn(CC(=O)Nc2ccc(OC(F)(F)F)cc2)c(=O)c2c(C)n(-c3ccc(Cl)cc3)nc12,.,.,-1.9%[46.1 µM],.,9.2,.
O=[N+]([O-])c1cccc(CSC2=NCCN2S(=O)(=O)c2ccccc2)c1,-28.8%,.,.,?,-74.4*,?
O=C(CC(Cc1ccccc1)C(=O)O)Nc1ccc(F)cc1 (centres undefined),?,.,.,2.33µM*,20.4,-16.1%
COc1cccc(NC(=O)c2ccco2)c1,-3.5%,6.3%,0.1%,-26.7%,37.8,143.7%
O=C(CCCn1c(=S)[nH]c2cc3c(cc2c1=O)OCO3)N1CCN(c2ccc(Cl)cc2)CC1,12.6µM*,?,?,50.7%,-85.6*,-29.5%
O[C@H]1C[C@H](c2ccccc2)N(Cc2cccs2)C[C@@H]1n1cc(-c2ccc(F)cc2)nn1,.,.,.,.,-64.4*,.
CCOC(=O)/C=C/[C@@H](CCC(=O)OC)NC(=O)C(F)(F)F,.,.,.,.,-16.4,.
CCN(CC)S(=O)(=O)c1cccc(NC(=O)c2ccc(Br)cc2)c1,8.91µM*,-45.6%[46.1 µM],-25.8%,-24.5%,?,?
C[C@@H]1CN([C@@H](C)CO)C(=O)c2cc(NC(=O)c3ccccc3)ccc2O[C@@H](C)CCCCO[C@@H]1CN(C)S(=O)(=O)c1ccc(F)cc1,.,.,.,.,21.4,.
O=C(C[C@@H]1C/C=C\CC[C@@H](Cc2ccc(F)cc2)C(=O)OC[C@@H]2CCCN2C1=O)N[C@H](CO)Cc1ccccc1,52.8%,.,.,.,6.8,.
COc1ccc(C(=O)/C=C/c2cccc(OCc3ccccc3)c2)cc1CSCC(=O)O,8.5%,.,.,4.65µM*,-27.7,9.28µM*
COCCOC(=O)c1[nH]c2c(c1C)C(=O)CC(c1cccs1)C2 (centres undefined),-18.6%,.,.,136.1%,0.0,?
Cc1c(NC(=O)C(C)OC(=O)c2sc3ccccc3c2Cl)c(=O)n(-c2ccccc2)n1C (centres undefined),24.3%,5.7%,4.1%,22.7%,-3.8,3.9%
CC(C)NC(=O)C1CCN(C2CCN(C(=O)Cc3ccc4c(c3)OCO4)CC2)CC1,-0.3%,4.3%[46.1 µM],-1.3%[46.1 µM],7.0%,-11.4,29.3%
c1ccc2[nH]c(CCCc3nc4ccccc4[nH]3)nc2c1,-3.2%,5.2%,2.9%,13.1µM*,-7.6,?
CCN1C(=O)[C@H]2[C@H]3[C@H](O)[C@H](O)C/C(=N\OC[C@@H](C)[C@H](OCc4ccccc4)C(C)C)[C@@H]3CC[C@H]2C1=O,1.0%[8.37 µM],1.2%[14.2 µM],?,?,.,10.4µM*
CC1=NC2=CC=CC3=NC(C(Cl)(Cl)Cl)=NC(=N1)N23,.,.,.,.,-21.0,.
Cc1nnc(SCC(=O)Nc2cc(S(C)(=O)=O)ccc2Cl)n1Cc1ccccc1,?,-13.1%[46.1 µM],-12.0%[46.1 µM],?,28.8,-19.3%
CSCCC(NC(=O)c1ccccc1Cl)C(=O)NCC(c1ccc(F)cc1)N1CCOCC1 (centres undefined),9.6%,.,.,.,?,.
CCC(Sc1nc2ncccc2o1)C(=O)Nc1ccc(OC)c(OC)c1 (centres undefined),.,.,?,.,29.9,.

# Screens deposited in PubChem BioAssay by National Center for Advancing Translational Sciences (NCATS).
